Source: PubChem BioAssay (National Center for Advancing Translational Sciences (NCATS))
Rows were chosen to be rich in hits. Some 7.6% of all compounds tested hit in one or more screens of this group.
MCF10A rerep – induces DNA re-replication in MCF 10a normal breast cells; AID 624296; MCF 10A DNA re-replication, Hoechst nuclear intensity, 48 h; 350,000 tested, 2.9% active; Potency, µM (titrated, usually from 46.1 µM), for inactives: at the highest dose activity, positive = re-replication, actives largely listed as activators; also: potency is read from the fitted curve at half-maximal effect; % of control where 0% means no effect; nearly all actives have a fitted effect of over 50% in size
KB-V1 cytotox – KB-V1 MDR subline cytotoxicity; KB-V1 MDR cells viability, CellTiter-Glo, 72 h; Potency, µM (doses to about 46.1 µM), hits mostly cytotoxic; 400,000 tested, 3.4% active; AID 1347076; also: potency is read from the fitted curve at half-maximal effect; % is scaled to controls: 0 for no effect and ±100 for the full control effect; nearly all actives have a fitted effect of over 60% in size
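Luminescent ATP read-out (CellTiter-Glo, 10 min) measures survival of drug-selected KB-V1 MDR cells after 72 h, 37 degrees C compound exposure. Medium: phenol-red-free DMEM, 10% FBS. Values from fitted concentration-response curves.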
hERG WT inh – KCNH2 (human, wildtype) channel inhibition | Q12809 | U2OS, BacMam KCNH2, thallium flux FluxOr; active compounds read low | activity change, % at 1.84 µM | 340,000 tested, 0.37% active | AID 720551;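 active = maximum activity change below -70%; inconclusive = maximum activity change between -70% and -50%; inactive = maximum activity change above -50%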; also: % is scaled to controls: 0 for no effect and ±100 for the full control effect
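U2OS cells transduced with wild-type KCNH2 virus are loaded with FluxOr dye for 45 min, and thallium flux is measured in kinetic reads before and after stimulation buffer. Rate constants are normalized to DMSO controls.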
SW480 rereplic – DNA re-replication induction in SW480 cells; SW480 DNA re-replication, Hoechst DNA content imaging, 48 h; Potency, µM (titrated, usually from 46.1 µM), for inactives: at the top dose re-replication activation, actives largely listed as activators; 340,000 tested, 1.8% active; also: potency is read from the fitted curve at half-maximal effect; % of control where 0% means no effect; nearly all actives have a fitted effect of over 55% in size
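Treated cells incubate 48 hr (37 C, 5% CO2), are stained 40 min with Hoechst, and nuclear fluorescence is enumerated; a rise in nuclei with high DNA signal marks re-replication.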
KB-3-1 cytotox – kills parental KB-3-1 adenocarcinoma cells; KB-3-1 viability, CellTiter-Glo ATP luminescence, 72 h; Potency, µM (doses to about 46.1 µM), most hits filed as cytotoxic; 400,000 tested, 1.4% active; AID 1347075; also: potency is read from the fitted curve at half-maximal effect; % is scaled to controls: 0 for no effect and ±100 for the full control effect; nearly all actives have a fitted effect of over 60% in size
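Viability of parental KB-3-1 cells, measured by CellTiter-Glo luminescence, followed a 72 h incubation at 37 °C with pinned compounds in phenol-red-free DMEM containing 10% FBS.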
KCNH2 3.1 inh – KCNH2 3.1 (human) potassium channel inhibition | U2OS KCNH2 3.1, thallium flux FluxOr; active compounds read low | activity change, % (tested at about 1.8 µM) | 340,000 tested, 0.95% active | AID 720553;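 active = maximum activity change below -70%; inconclusive = maximum activity change from -70% to -50%; inactive = maximum activity change above -50%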;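 also: thallium influx rate constant from kinetic fluorescence after stimulation buffer; % is scaled to controls: 0 for no effect and ±100 for the full control effect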
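Measured as rate of thallium-driven FluxOr signal in transduced U2OS cells carrying the 3.1 channel, read kinetically for 2 min upon stimulation; values are rate constants scaled to DMSO control wells.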
* marks the source's active call; other numbers are inactive results. Unless noted, calls follow the shape of the dose curve; as a rule, active = well fitted curve in the direction sought with a large enough effect; inconclusive = small, poorly fitted or top-dose-only effect, or another doubt; inactive = no such curve, though single readings can be large; an effect the other way counts as inactive or inconclusive.

What do the screens show for `Nc1[nH]c(N=NC(=O)c2ccccc2)c2ccccc12`?
MCF10A rerep: -1%; KB-V1 cytotox: inactive; hERG WT inh: -2; SW480 rereplic: -94%; KB-3-1 cytotox: inactive; KCNH2 3.1 inh: 4

What do the screens show for `O=C(CNS(=O)(=O)c1ccc(F)cc1)N1CCN(c2ccc(F)cc2)CC1`?
MCF10A rerep: -1%; KB-V1 cytotox: inactive; hERG WT inh: 19; SW480 rereplic: 0%; KB-3-1 cytotox: inactive; KCNH2 3.1 inh: 2

What do the screens show for `Cn1c(=O)n(C)c2cc(NS(=O)(=O)c3ccc(C(C)(C)C)cc3)c(NCc3ccccc3)cc21`?
KB-V1 cytotox: inactive; KB-3-1 cytotox: inconclusive

How did CCOc1cc(/C=C/C(=O)c2ccc(C)cc2)ccc1OCC(=O)N(C)C do in these assays?
MCF10A rerep: 23µM*; KB-V1 cytotox: 15µM*; hERG WT inh: -7; SW480 rereplic: inconclusive; KB-3-1 cytotox: inconclusive; KCNH2 3.1 inh: 2

What do the screens show for `COc1cc(NC(=O)CCn2c(=S)oc3ccccc32)cc(OC)c1OC`?
MCF10A rerep: 7%; KB-V1 cytotox: inactive; hERG WT inh: -1; SW480 rereplic: -9%; KB-3-1 cytotox: inactive; KCNH2 3.1 inh: 5

How did Cc1cc(C2(c3ccc(O)c(C)c3)OC(=O)c3ccccc32)ccc1O do in these assays?
MCF10A rerep: inconclusive; KB-V1 cytotox: inactive; hERG WT inh: 3; SW480 rereplic: inconclusive; KB-3-1 cytotox: inactive; KCNH2 3.1 inh: 23

How did COc1ccc(-n2cc(-c3ccccc3)c3c(N4CC(C)OC(C)C4)ncnc32)cc1 (configuration not stated) do in these assays?
MCF10A rerep: 23µM*; KB-V1 cytotox: inconclusive; hERG WT inh: -3; SW480 rereplic: 15%; KB-3-1 cytotox: inactive; KCNH2 3.1 inh: -5

How did Cc1nc2ccccc2c(=O)n1/N=C/c1cc(Br)ccc1O do in these assays?
MCF10A rerep: 3%; KB-V1 cytotox: inconclusive; hERG WT inh: -8; SW480 rereplic: 21µM*; KB-3-1 cytotox: inconclusive; KCNH2 3.1 inh: -3

What do the screens show for `Cc1ccc(C(C)C)c(OC(=O)/C=C/c2ccccc2)c1`?
MCF10A rerep: 4%; KB-V1 cytotox: inactive; hERG WT inh: -12; SW480 rereplic: -1%; KB-3-1 cytotox: inactive; KCNH2 3.1 inh: -91*

Results for O=C(N/C=N/OCc1cccc(C(F)(F)F)c1)N1OC[C@@H]2COc3ccc4ccccc4c3[C@@H]21 ?
MCF10A rerep: -3%; KB-V1 cytotox: 16µM*; hERG WT inh: 0; SW480 rereplic: 2%; KB-3-1 cytotox: inconclusive; KCNH2 3.1 inh: -5

How did Cc1nnc(SCC(=O)N2CCC(c3noc4ccc(F)cc34)CC2)s1 do in these assays?
MCF10A rerep: inconclusive; KB-V1 cytotox: inconclusive; hERG WT inh: -2; SW480 rereplic: -2%; KB-3-1 cytotox: inactive; KCNH2 3.1 inh: -1

Results for Cc1nc2ccccn2c1C(=O)N/N=C/c1cc(C)n(-c2ccc(Br)cc2)c1C ?
MCF10A rerep: inconclusive; KB-V1 cytotox: inconclusive; hERG WT inh: -1; SW480 rereplic: 15%; KB-3-1 cytotox: 21µM*; KCNH2 3.1 inh: -2

Results for CC(C)[C@H](NC(=O)c1ccc(C(C)(C)C)cc1)C(=O)N1CCN(Cc2ccc3c(c2)OCO3)CC1 ?
MCF10A rerep: 18µM*; KB-V1 cytotox: inconclusive; hERG WT inh: 4; SW480 rereplic: inconclusive; KB-3-1 cytotox: inconclusive; KCNH2 3.1 inh: -32

What do the screens show for `CSc1ccc(Cn2c(C)c(C(=O)NCc3cccc(C)c3)sc2=O)cc1`?
KB-V1 cytotox: 9.2µM*; KB-3-1 cytotox: inactive

What do the screens show for `Cc1ccc(NC(=O)c2cc3cc(OC(F)(F)F)ccc3[nH]2)cc1`?
MCF10A rerep: 0%; KB-V1 cytotox: inactive; hERG WT inh: -8; SW480 rereplic: -27%; KB-3-1 cytotox: inactive; KCNH2 3.1 inh: -12
